Source: PubChem
C diff HTS: blocks growth of Clostridium difficile; AID 1259249; Clostridium difficile clinical isolate growth, OD600, 24 h; active compounds read low; 0.25% of 86,000 active; growth activity, negative = inhibition, % at 16 µg/mL (by protocol);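 active = mean growth activity at or below -80% and every replicate also at or below -80%; inconclusive = mean at or below -80% but some replicate above -80%; inactive = mean growth activity above -80%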;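 also: 0% = DMSO wells and -100% = levofloxacin 16 µg/mL wells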
T cruzi growth-1: blocks T. cruzi growth in NIH3T3 culture | T. cruzi beta-gal in NIH3T3, GalScreen luminescence, 90 h | inhibition, % at 8.34 µM | 5.9% of 77,000 active | AID 624255;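 active = mean inhibition above about 93%, with at least 55% of replicates each passing it, limit read from the data, passing the limit was not always enough; inconclusive = only one of those two conditions holds; inactive = neither condition holds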
Pf Dd2 inh: P. falciparum Dd2 growth inhibition. 2.3% of 94,000 active. SYBR Green, 72 h; active compounds read low. AID 1159554. activity change, % at 10 µM; in the data active = activity change below about -80%; inconclusive = no clear call, values can overlap the other calls
T cruzi growth-2: blocks T. cruzi growth in NIH3T3 host cells | shares compounds with T cruzi growth-1 | T. cruzi beta-gal in NIH3T3, GalScreen luminescence, 90 h | inhibition, % at 8.35 µM | 72% of 5,600 active;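 active = mean replicate inhibition above about 95% and at least 55% of replicates individually reaching it, limit read from the data; inconclusive = only one of the two criteria is met; inactive = neither criterion is met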
T cruzi growth-3: Trypanosoma cruzi proliferation inhibition; shares compounds with T cruzi growth-1; T. cruzi beta-gal in NIH3T3, GalScreen luminescence, 90 h; inhibition, % at 2.09 µM; 21% of 5,600 active; AID 651740;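 active = mean inhibition above about 95%, with at least 55% of replicates also reaching it, limit read from the data; inconclusive = meets just one of the two conditions; inactive = meets neither condition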;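 also: plate controls were neutral control median for no effect and positive control median for full effect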
3T3 cytotox: NIH/3T3 (mouse) viability loss; shares compounds with T cruzi growth-1; NIH/3T3 viability, CellTiter-Glo ATP luminescence, 90 h; cytotoxicity (signal decrease), % at 8.35 µM; 14% of 5,600 active; AID 651742;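 active = mean signal decrease across replicates above about 35% based on untreated-well scatter, with enough replicates individually passing, limit read from the data; inconclusive = no rule stated though some were filed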;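 also: 0% = median of neutral control wells and 100% = median of positive control wells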
NIH3T3 tox 2: kills mouse NIH/3T3 fibroblasts | shares compounds with T cruzi growth-1 | NIH/3T3 viability, CellTiter-Glo ATP luminescence, 90 h | inhibition, % at 24.9 µM | 56% of 5,600 active;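 active = mean loss of cell viability signal at or above a set limit, and enough replicates individually reaching it; inconclusive = meets only the mean limit or only the replicate share; inactive = meets neither condition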;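 also: 0% = median of neutral control wells and 100% = median of positive control wells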
Active calls of the source: *; ? = inconclusive; · = no result shown. Rows were chosen to be rich in hits. Some 6.8% of all compounds tested hit in one or more screens of this group.

SMILES	C diff HTS	T cruzi growth-1	Pf Dd2 inh	T cruzi growth-2	T cruzi growth-3	3T3 cytotox	NIH3T3 tox 2
C/C=C/c1ccc2c(c1)O[C@@H](CN(C)C(=O)Nc1ccccc1)[C@@H](C)CN([C@H](C)CO)S2(=O)=O	-6.2	22.0	-16.2	·	·	·	·
C[C@H](CO)N1C[C@H](C)[C@H](CN(C)Cc2ccccn2)Oc2cc(Br)ccc2S1(=O)=O	-0.9	-9.0	-1.2	·	·	·	·
C[C@@H]1CN([C@H](C)CO)S(=O)(=O)c2ccc(-c3cccc(F)c3)cc2O[C@H]1CN(C)S(=O)(=O)c1ccccc1	1.1	?	-15.6	91.9	51.5	65.3*	40.9*
COc1ccc(NC(=O)Nc2ccc3c(c2)C(=O)N([C@@H](C)CO)C[C@H](C)[C@H](CN(C)Cc2ccccc2)OCCCC[C@@H](C)O3)cc1	7.4	89.0	-55.9	·	·	·	·
CC(C)C#Cc1ccc2c(c1)O[C@@H](CN(C)C(=O)C1CCC1)[C@H](C)CN([C@H](C)CO)S2(=O)=O	·	76.1	-48.7	·	·	·	·
COc1ccc(C#Cc2ccc3c(c2)[C@H]2[C@H](CCN2C(=O)Nc2ccc(C(F)(F)F)cc2)[C@@H](CO)N3C)cc1	-2.7	60.3	-6.0	·	·	·	·
N#C[C@@H]1[C@H](c2ccc(C#CC3(O)CCCC3)cc2)[C@@H](CO)N1C(=O)C1CC1	-0.1	92.7	-38.8	·	·	·	·
CC(C)NC(=O)N(C)C[C@H]1Oc2ncc(-c3cncnc3)cc2C(=O)N([C@H](C)CO)C[C@H]1C	-1.4	·	32.6	·	·	·	·
COc1ccccc1C#Cc1cnc2c(c1)C(=O)N([C@@H](C)CO)C[C@@H](C)[C@H](CN(C)C(=O)CC1CC1)O2	-5.2	107.7*	-60.0	112.0*	110.7*	13.3	44.8*
CNC[C@@H]1Oc2cc(C#CCC3CCCC3)ccc2S(=O)(=O)N([C@@H](C)CO)C[C@@H]1C	30.0	?	-65.6	87.0	71.0	50.6*	105.6*
C[C@H](CO)N1C[C@H](C)[C@@H](CN(C)Cc2ccc(Oc3ccccc3)cc2)Oc2ccc(NS(=O)(=O)c3cccs3)cc2C1=O	·	83.8	-9.1	·	·	·	·
C[C@H]1CN([C@@H](C)CO)C(=O)c2cc(C#Cc3ccccn3)cnc2O[C@H]1CN(C)Cc1ccncc1	-1.2	44.0	10.9	·	·	·	·
COC(=O)[C@@H]1[C@@H](CO)[C@@H]2Cn3c(ccc(-c4ccccc4OC)c3=O)[C@@H]2N1CC1CCCCC1	-1.4	·	-48.4	·	·	·	·
CN(C)CCCNC(=O)C[C@@H]1CC[C@H](NS(=O)(=O)c2ccccc2)[C@@H](CO)O1	1.3	21.6	14.1	·	·	·	·
Cc1cccc(S(=O)(=O)N2CCCCN3[C@@H](CO)[C@@H](c4ccc(-c5cccnc5)cc4)[C@@H]3C2)c1	-9.7	55.4	-56.9	·	·	·	·
Cc1ccc(S(=O)(=O)N(C)C[C@@H]2OCCCC[C@@H](C)Oc3ccc(NC(=O)Nc4ccc5c(c4)OCO5)cc3C(=O)N([C@@H](C)CO)C[C@H]2C)cc1	·	·	-73.8	·	·	·	·
CO[C@H]1CN(C)C(=O)c2cc(NC(C)=O)ccc2OC[C@@H](C)NC[C@@H]1C	-1.0	32.2	12.0	·	·	·	·
CC(C)C#Cc1ccc2c(c1)O[C@@H](CN(C)CC1CCCC1)[C@H](C)CN([C@@H](C)CO)S2(=O)=O	2.8	91.9*	-55.7	105.5*	52.6	40.7*	103.3*
COc1ccccc1CNC(=O)C[C@H]1CC[C@@H]2[C@H](COC[C@H](O)CN2Cc2cccc(-c3ccncc3)c2)O1	-5.2	120.7*	·	102.4*	93.9	23.5	25.0*
O=C(C1CCCC1)N1CCCCN2[C@H](C1)[C@@H](c1ccc(C#CC3(O)CCCC3)cc1)[C@@H]2CO	-16.6	70.1	-40.6	·	·	·	·
C[C@H]1CN([C@@H](C)CO)S(=O)(=O)c2ccc(C#CCN(C)C)cc2O[C@@H]1CN(C)C(=O)C1CC1	-3.4	110.5*	-8.0	108.7*	99.1*	5.2	5.1
CO[C@H](CN(C)S(=O)(=O)c1cccc(Cl)c1)[C@H](C)CN([C@H](C)CO)S(=O)(=O)c1ccc(Cl)cc1	·	?	-2.6	98.6*	19.6	47.0*	67.5*
O=C(c1cccc(F)c1)N1CC(=O)N2[C@H](CO)[C@H](c3ccc(-c4cccnc4)cc3)[C@@H]2C1	-0.6	·	10.1	·	·	·	·
